Measurements published in PubChem BioAssay AID1159580 (chemical genetic matrix, 2015).
The whole screen tested about 5,500 compounds, of which about 2,000 (36%) were called active. About 18% were inconclusive and are not listed. Cut-off read from the data, not from the text of the source: active = normalized growth mostly below about 0.91 (no sharp cut-off); inconclusive = no clear call, values can overlap the other calls; inactive = mostly above about 0.92. The list shows a part of the results.

Assay: chemical genetic growth profiling, strain panel (AID 1159580);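 note: tested at 20 µM; growth read once vehicle control cultures reached saturation at 30 °C; 1 = growth at the plate median or of vehicle wells; lower values mean less growth of the strain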
Details: growth OD

Measured: normalized growth

CC(=O)OC1CC(OC(C)=O)C2(C)C(CC(OC(C)=O)C3(C)C4=CC(=O)OC(=O)C4(C)CCC32)C1(C)C (stereo unspecified)
inactive: S. cerevisiae deletion strains, locus YBR021W, strain FUR4, stronger effect = lower value 1.01 | S. cerevisiae deletion strains, locus YBR229C, strain ROT2, stronger effect = lower value 1 | S. cerevisiae deletion strains, locus YCL029C, strain bik1, stronger effect = lower value 1 | S. cerevisiae deletion strains, locus YDL035C, strain GPR1, stronger effect = lower value 1.01 | S. cerevisiae deletion strains, locus YDL074C, strain BRE1, stronger effect = lower value 1.02 | S. cerevisiae deletion strains, locus YDL101C, strain DUN1, stronger effect = lower value 1.02 | S. cerevisiae deletion strains, locus YDL134C, strain PPH21, stronger effect = lower value 1.02 | S. cerevisiae deletion strains, locus YDL185W, strain tfp1, stronger effect = lower value 1.01 | S. cerevisiae deletion strains, locus YDL192W, strain arf1, stronger effect = lower value 0.982 | S. cerevisiae deletion strains, locus YDR101C, strain arx1, stronger effect = lower value 0.996 | S. cerevisiae deletion strains, locus YDR150W, strain NUM1, stronger effect = lower value 1.01 | S. cerevisiae deletion strains, locus YDR162C, strain NBP2, stronger effect = lower value 1.01 | S. cerevisiae deletion strains, locus YDR318W, strain mcm21, stronger effect = lower value 0.99 | S. cerevisiae deletion strains, locus YDR388W, stronger effect = lower value 1.01 | S. cerevisiae deletion strains, locus YDR502C, strain sam2, stronger effect = lower value 1.02 | S. cerevisiae deletion strains, locus YER110C, stronger effect = lower value 1 | S. cerevisiae deletion strains, locus YER155C, strain BEM2, stronger effect = lower value 0.993 | S. cerevisiae deletion strains, locus YER167W, strain BCK2, stronger effect = lower value 0.995 | S. cerevisiae deletion strains, locus YGL078C, strain dbp3, stronger effect = lower value 1.03 | S. cerevisiae deletion strains, locus YGL086W, strain mad1, stronger effect = lower value 0.998 | S. cerevisiae deletion strains, locus YGL248W, strain PDE1, stronger effect = lower value 1.03 | S. cerevisiae deletion strains, locus YGR078C, strain PAC10, stronger effect = lower value 1.04 | S. cerevisiae deletion strains, locus YGR135W, strain pre9, stronger effect = lower value 1.06 | S. cerevisiae deletion strains, locus YGR252W, strain gcn5, stronger effect = lower value 1.03 | S. cerevisiae deletion strains, locus YHR030C, strain SLT2, stronger effect = lower value 0.999 | S. cerevisiae deletion strains, locus YHR079C, strain IRE1 (second series), stronger effect = lower value 1 | S. cerevisiae deletion strains, locus YHR094C, strain hxt1, stronger effect = lower value 1.01 | S. cerevisiae deletion strains, locus YHR129C, strain ARP1, stronger effect = lower value 1.01 | S. cerevisiae deletion strains, locus YHR200W, strain rpn10, stronger effect = lower value 1.01 | S. cerevisiae deletion strains, locus YIL066C, strain RNR3, stronger effect = lower value 0.99 | S. cerevisiae deletion strains, locus YIL073C, strain SPO22, stronger effect = lower value 1.04 | S. cerevisiae deletion strains, locus YIL125W, strain kgd1, stronger effect = lower value 0.993 | S. cerevisiae deletion strains, locus YIR030C, strain dcg1, stronger effect = lower value 0.999 | S. cerevisiae deletion strains, locus YJL095W, strain BCK1, stronger effect = lower value 1.04 | S. cerevisiae deletion strains, locus YJL134W, strain LCB3, stronger effect = lower value 0.997 | S. cerevisiae deletion strains, locus YJL168C, strain set2, stronger effect = lower value 1 | S. cerevisiae deletion strains, locus YJL187C, strain SWE1 (second series), stronger effect = lower value 1.04 | S. cerevisiae deletion strains, locus YJR043C, strain POL32, stronger effect = lower value 0.99 | S. cerevisiae deletion strains, locus YJR075W, strain HOC1, stronger effect = lower value 1.01 | S. cerevisiae deletion strains, locus YKL009W, strain mrt4, stronger effect = lower value 0.992 | S. cerevisiae deletion strains, locus YKL068W, stronger effect = lower value 1.01 | S. cerevisiae deletion strains, locus YKL085W, strain MDH1 (second series), stronger effect = lower value 0.987 | S. cerevisiae deletion strains, locus YKL085W, strain MDH1, stronger effect = lower value 0.987 | S. cerevisiae deletion strains, locus YKL190W, strain CNB1, stronger effect = lower value 1.01 | S. cerevisiae deletion strains, locus YKR001C, strain vps1, stronger effect = lower value 0.987 | S. cerevisiae deletion strains, locus YLR039C, strain RIC1, stronger effect = lower value 1.02 | S. cerevisiae deletion strains, locus YLR058C, strain SHM2, stronger effect = lower value 1.02 | S. cerevisiae deletion strains, locus YLR102C, strain apc9, stronger effect = lower value 1.01 | S. cerevisiae deletion strains, locus YLR262C, strain YPT6, stronger effect = lower value 0.985 | S. cerevisiae deletion strains, locus YLR268W, strain sec22, stronger effect = lower value 0.981 | S. cerevisiae deletion strains, locus YLR330W, strain CHS5, stronger effect = lower value 1 | S. cerevisiae deletion strains, locus YLR371W, strain rom2, stronger effect = lower value 0.987 | S. cerevisiae deletion strains, locus YLR418C, strain cdc73, stronger effect = lower value 1.03 | S. cerevisiae deletion strains, locus YML016C, strain PPZ1, stronger effect = lower value 1.01 | S. cerevisiae deletion strains, locus YML032C, strain rad52, stronger effect = lower value 1 | S. cerevisiae deletion strains, locus YML124C, strain tub3, stronger effect = lower value 0.998 | S. cerevisiae deletion strains, locus YMR078C, strain ctf18, stronger effect = lower value 1 | S. cerevisiae deletion strains, locus YMR223W, strain ubp8, stronger effect = lower value 1 | S. cerevisiae deletion strains, locus YMR307W, strain GAS1, stronger effect = lower value 0.916 | S. cerevisiae deletion strains, locus YNL067W, strain RPL9B, stronger effect = lower value 1.05 | S. cerevisiae deletion strains, locus YNL233W, strain BNI4, stronger effect = lower value 1.02 | S. cerevisiae deletion strains, locus YNL250W, strain rad50, stronger effect = lower value 1.02 | S. cerevisiae deletion strains, locus YNL271C, strain bni1, stronger effect = lower value 1.01 | S. cerevisiae deletion strains, locus YNL298W, strain CLA4, stronger effect = lower value 1.01 | S. cerevisiae deletion strains, locus YNL307C, strain MCK1, stronger effect = lower value 1.02 | S. cerevisiae deletion strains, locus YNR052C, strain pop2, stronger effect = lower value 1.03 | S. cerevisiae deletion strains, locus YOL006C, strain TOP1, stronger effect = lower value 0.98 | S. cerevisiae deletion strains, locus YOL012C, strain htz1 0.765 | S. cerevisiae deletion strains, locus YOL147C, strain pex11, stronger effect = lower value 1 | S. cerevisiae deletion strains, locus YOR061W, strain CKA2, stronger effect = lower value 0.994 | S. cerevisiae deletion strains, locus YOR069W, strain VPS5, stronger effect = lower value 1.01 | S. cerevisiae deletion strains, locus YOR136W, strain idh2, stronger effect = lower value 1.01 | S. cerevisiae deletion strains, locus YOR144C, strain elg1, stronger effect = lower value 0.996 | S. cerevisiae deletion strains, locus YOR184W, strain ser1, stronger effect = lower value 0.978 | S. cerevisiae deletion strains, locus YOR316C, strain cot1, stronger effect = lower value 1.01 | S. cerevisiae deletion strains, locus YPR119W, strain clb2, stronger effect = lower value 1.01 | S. cerevisiae deletion strains, locus YPR141C, strain kar3, stronger effect = lower value 1.01 | S. cerevisiae deletion strains, locus YPR163C, strain tif3, stronger effect = lower value 1.02 | S. cerevisiae deletion strains, locus YPR167C, strain met16, stronger effect = lower value 1.01 | S. cerevisiae deletion strains, strain wtn01, stronger effect = lower value 0.975 | S. cerevisiae strains, strain wild type, stronger effect = lower value 1
